Where “and” joins values, the source holds several entries; their conditions need not be identical. Equal entries are not always repeated. Results filed as inconclusive are left out. Calls of active or inactive are those of the source. Calls come from the whole dose curve; as a rule, active = well fitted curve in either direction with a large enough effect (not every such curve was filed as active); inconclusive = small, poorly fitted or top-dose-only effect, or another doubt; inactive = flat fitted curve, though single readings scatter.
% is set by controls: 0 for no effect and ±100 for the full control effect.

One experiment in a line: NFAT Signaling Pathway (AID 444).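 Note: carbachol stimulus at about its EC50 of 1 µM final.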 The following applies: Jurkat NFAT-bla M1, carbachol, beta-lactamase ratio, 5 h; at 38 µM (top of the series). A digest of the protocol:
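Jurkat cells carrying an NFAT-driven β-lactamase reporter and co-transfected muscarinic M1 receptor were treated with compound plus carbachol (1 uM final, an EC50 level) for 5 h at 37 °C. CCF4 loading followed for 1 h at RT; 460/530 nm ratio gave %activity.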
For the compound `NCCSSCCN`, the activity change, negative = inhibition is -3.66% (inactive). Regarding `O=C(O)CC[C@@H](C(=O)O)N1C(=O)c2ccccc2C1=O`, the activity change, negative = inhibition is -1.84% (inactive).

Take `CC(C)Cc1ccc([C@H](C)C(=O)O)cc1`: the activity change, negative = inhibition is -3.84% (inactive) and 2.4% (inactive).

The same experiment, now with this note: Jurkat NFAT-bla M1, carbachol, beta-lactamase ratio, 5 h; at 38 µM (top of the series) unless noted.
Consider `Oc1ccccc1O`, for which the activity change, negative = inhibition was 1.49% (inactive). Still for that read-out and setting: then `O=C(c1cc(O)c(O)c([N+](=O)[O-])c1)c1ccccc1F`, with 0.576% (inactive); and `NC(=O)C(=O)O`, with 5.77% (inactive); and `CN(C)c1nc(N)c(C(=O)N=C(N)N)nc1Cl`, with -15.7% (inactive). Regarding `Cn1c(=O)c2[nH]c(-c3ccccc3)nc2n(C)c1=O`, the activity change, negative = inhibition is 3.48% (inactive). On the same count and under the same terms, for `Clc1ccccc1-c1nc(-c2ccncc2)no1` the value was -8.15% [at 7.69 µM] (inactive). Still for that read-out and setting: then `NCCNC(=O)c1ncsc1-c1cccc(F)c1`, with -3.73% (inactive). On the same count and under the same terms, for `Cc1cc(NC(=O)Nc2ccc3c(ccn3C)c2)sn1` the value was 10.3% (inactive); for `NCCCCC(=O)O`, -1.14% (inactive).

As to `CNCC[C@H](Oc1ccc(C(F)(F)F)cc1)c1ccccc1`, the activity change, negative = inhibition is -28% (inactive) and -21.6% (inactive) and -27.9% (inactive).

`Nc1ccc(O)c(C(=O)O)c1`: the activity change, negative = inhibition was -25.5% [at 17.2 µM] (inactive). The same measure, in the same setting: then `Cc1ccc(C(=O)c2ccc(CC(=O)O)n2C)cc1`, with -1.3% [at 17.2 µM] (inactive); and `O=S(=O)(c1cccc2c(I)cccc12)N1CCCNCC1`, with -18.6% (inactive). As to `CN1[C@@H]2CC[C@H]1CC(OC(c1ccccc1)c1ccccc1)C2` (stereo partly drawn), the activity change, negative = inhibition was -83.5% [at 7.69 µM] (active). Still for that read-out and setting: then `CC(C)(C=O)Cc1cc(C(C)(C)C)c(O)c(C(C)(C)C)c1`, with -17.5% (inactive).
